The other results are listed elsewhere or left out. The hit rate among all sequences tested is not known here.
B1: HC880 (peptide)
chain: CAALMTGYTGAGNASASA
B2: HC2127 (peptide)
chain: CAEFVVCCSMAGNASASA
B3: HC2521 (peptide)
chain: CASTNCSAHLAGNASASA
B4: HC1352 (peptide)
chain: CAESYSSMPPAGNASASA
B5: HC2106 (peptide)
chain: CAMDVVCCSMAGNASASA
B6: HC639 (peptide)
chain: CARDWAHNGLAGNASASA
B7: WN1 (peptide)
chain: CAQRKRGGTAAGNASASA
B8: FS-2015 (peptide)
chain: CARGKRHATKAGNASASA
B9: FS-2016 (peptide)
chain: CARGKRQATAAGNASASA
B10: FS-2017 (peptide)
chain: CARGKRRREKAGNASASA
B11: FS-2019 (peptide)
chain: CARGKRYSYKAGNASASA
B12: HC485 (peptide)
chain: CAGERCDLEDAGNASASA
B13: HC1465 (peptide)
chain: CASSYGFQYSAGNASASA
B14: HC1926 (peptide)
chain: CATTPCSGSMAGNASASA
B15: HC1588 (peptide)
chain: CAARDQLEQAAGNASASA
B16: FS-1376 (peptide)
chain: CAMIHRFWKSAGNASASA
B17: FS-1485 (peptide)
chain: CASFDRKKKSAGNASASA
B18: FS-1343 (peptide)
chain: CAIFSRCARSAGNASASA
B19: HC804 (peptide)
chain: CATGSPITYSAGNASASA
B20: FS-736 (peptide)
chain: CAVPPRRKKSAGNASASA
B21: FS-831 (peptide)
chain: CANAHRDKKSAGNASASA
B22: FS-1358 (peptide)
chain: CALKHRVKKSAGNASASA
B23: FS-802 (peptide)
chain: CAIFSRVKKSAGNASASA
B24: FS-39 (peptide)
chain: CAKGSRRKKSAGNASASA
B25: HC2444 (peptide)
chain: CAEIEVPCHRAGNASASA
B26: HC603 (peptide)
chain: CAVFDITKLLAGNASASA
B27: FS-600 (peptide)
chain: CAKAARAKKIAGNASASA
B28: HC1073 (peptide)
chain: CAAATAFVGAAGNASASA
B29: HC1060 (peptide)
chain: CASPLTTSQTAGNASASA
B30: FS-803 (peptide)
chain: CAIKCRTKKSAGNASASA
B31: FS-1651 (peptide)
chain: CARLYREKKSAGNASASA
B32: FS-157 (peptide)
chain: CAEPKRIKKSAGNASASA
B33: FS-176 (peptide)
chain: CALKARRKKSAGNASASA
B34: HC1140 (peptide)
chain: CARLHQWISSAGNASASA
B35: FS-829 (peptide)
chain: CAMLYRHKKSAGNASASA
B36: FS-615 (peptide)
chain: CALSNRTMKSAGNASASA
B37: HC2339 (peptide)
chain: CAEPPCHRPSAGNASASA
B38: FS-414 (peptide)
chain: CAEPGREKKSAGNASASA
B39: FS-717 (peptide)
chain: CASFARIKKWAGNASASA
B40: FS-413 (peptide)
chain: CAEKARKGKSAGNASASA
B41: HC1458 (peptide)
chain: CALYDVVTKLAGNASASA
B42: HC1948 (peptide)
chain: CAWCTTPCSGAGNASASA

Target: furin, P09958
Assay: furin cleavage Z-score vs untreated control; higher = more cleavage, active = 3.5 or more, inactive = 1 or less, 8 variable residues between constant flanks
In short: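 Read counts from sequencing released DNA gave abundance for each bead-bound 8-mer peptide–cDNA fusion cut by purified furin over 7.5, 15 or 30 min. The cleavage Z-score compares log counts with furin-free reactions after lowess adjustment and median absolute deviation scaling.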
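Note: purified furin at 1:10 enzyme:substrate in 50 mM HEPES pH 7.5.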

furin, P09958, sequence (P09958 whole entry): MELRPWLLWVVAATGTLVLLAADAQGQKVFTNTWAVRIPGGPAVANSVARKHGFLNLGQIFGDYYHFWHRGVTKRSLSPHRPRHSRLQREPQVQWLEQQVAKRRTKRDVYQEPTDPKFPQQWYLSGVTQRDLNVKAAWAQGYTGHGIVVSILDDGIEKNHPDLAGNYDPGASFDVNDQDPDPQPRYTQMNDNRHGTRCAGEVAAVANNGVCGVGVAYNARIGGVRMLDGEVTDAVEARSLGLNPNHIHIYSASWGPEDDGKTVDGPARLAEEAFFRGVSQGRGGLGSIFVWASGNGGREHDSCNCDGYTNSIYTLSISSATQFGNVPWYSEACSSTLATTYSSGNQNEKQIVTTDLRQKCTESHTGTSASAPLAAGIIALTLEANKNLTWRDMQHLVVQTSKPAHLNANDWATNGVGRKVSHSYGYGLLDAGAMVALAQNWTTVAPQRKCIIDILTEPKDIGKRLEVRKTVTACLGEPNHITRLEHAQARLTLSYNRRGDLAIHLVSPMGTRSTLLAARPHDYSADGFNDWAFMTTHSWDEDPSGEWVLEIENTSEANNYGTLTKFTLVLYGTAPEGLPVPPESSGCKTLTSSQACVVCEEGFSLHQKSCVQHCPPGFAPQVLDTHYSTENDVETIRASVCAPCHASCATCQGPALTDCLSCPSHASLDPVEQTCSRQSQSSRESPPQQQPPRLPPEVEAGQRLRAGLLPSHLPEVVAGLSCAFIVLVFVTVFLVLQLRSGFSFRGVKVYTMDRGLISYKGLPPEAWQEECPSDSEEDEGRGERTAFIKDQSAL

| Sequence | furin cleavage Z-score (7.5 min) | furin cleavage Z-score (15 min) | furin cleavage Z-score (30 min) |
| --- | --- | --- | --- |
| B1 | -1.03 (inactive) | -2.97 (inactive) | -0.313 (inactive) |
| B2 | -1.01 (inactive) | 0.711 (inactive) | -0.748 (inactive) |
| B3 | 1.3 | -0.319 (inactive) | 0.484 (inactive) |
| B4 | 0.813 (inactive) | -0.573 (inactive) | -0.906 (inactive) |
| B5 | -0.103 (inactive) | -0.752 (inactive) | -0.482 (inactive) |
| B6 | 0.358 (inactive) | -0.707 (inactive) | 0.626 (inactive) |
| B7 | -1.04 (inactive) | 0.079 (inactive) | -0.249 (inactive) |
| B8 | 7.59 (active) | 7.53 (active) | 7.79 (active) |
| B9 | 7.14 (active) | 9.61 (active) | 6.1 (active) |
| B10 | -0.00549 (inactive) | -0.584 (inactive) | -1.52 (inactive) |
| B11 | 0.222 (inactive) | 0.712 (inactive) | 1.19 |
| B12 | 0.0125 (inactive) | -0.597 (inactive) | 0.387 (inactive) |
| B13 | 1.75 | 0.0331 (inactive) | -0.209 (inactive) |
| B14 | -0.191 (inactive) | 0.357 (inactive) | -1.65 (inactive) |
| B15 | 1.26 | 0.408 (inactive) | -0.23 (inactive) |
| B16 | 0.282 (inactive) | -1.21 (inactive) | -1.26 (inactive) |
| B17 | -0.34 (inactive) | -0.366 (inactive) | -0.05 (inactive) |
| B18 | 0.568 (inactive) | 0.619 (inactive) | 1.19 |
| B19 | -0.202 (inactive) | -0.337 (inactive) | -0.568 (inactive) |
| B20 | 3.36 | 2.71 | 4.45 (active) |
| B21 | -0.25 (inactive) | -0.94 (inactive) | -2.16 (inactive) |

| Sequence | furin cleavage Z-score (7.5 min) | furin cleavage Z-score (15 min) | furin cleavage Z-score (30 min) |
| --- | --- | --- | --- |
| B22 | 8.56 (active) | 10.2 (active) | 8.6 (active) |
| B23 | 3.99 (active) | 2.87 | 3.95 (active) |
| B24 | 5.36 (active) | 4.72 (active) | 4.1 (active) |
| B25 | 1.1 | 1.09 | 0.798 (inactive) |
| B26 | 0.928 (inactive) | -0.333 (inactive) | 0.0832 (inactive) |
| B27 | -0.438 (inactive) | -0.00567 (inactive) | -0.411 (inactive) |
| B28 | -1.28 (inactive) | -0.663 (inactive) | -0.282 (inactive) |
| B29 | 0.0213 (inactive) | -0.739 (inactive) | 0.362 (inactive) |
| B30 | 1.77 | 4.04 (active) | 3.26 |
| B31 | 0.828 (inactive) | 2.77 | 3.88 (active) |
| B32 | 3.63 (active) | 4.2 (active) | 3.26 |
| B33 | 7.34 (active) | 8.84 (active) | 7.56 (active) |
| B34 | 0.126 (inactive) | -1.75 (inactive) | -1.83 (inactive) |
| B35 | 0.949 (inactive) | 1.65 | 1.42 |
| B36 | 1.04 | -0.454 (inactive) | 0.561 (inactive) |
| B37 | 0.111 (inactive) | -0.455 (inactive) | -0.0572 (inactive) |
| B38 | -0.759 (inactive) | 0.432 (inactive) | -0.848 (inactive) |
| B39 | -0.31 (inactive) | -0.161 (inactive) | 1.88 |
| B40 | -1.2 (inactive) | -1.61 (inactive) | -0.85 (inactive) |
| B41 | 0.188 (inactive) | 0.0294 (inactive) | -0.805 (inactive) |
| B42 | 1.23 | 0.244 (inactive) | 1.72 |

Source: the supplement of paper PMC3545927
